PubChem BioAssay (Tox21)
Records with an inconclusive call do not appear. Calls of active or inactive are those of the source. Unless noted, the call rests on the fitted dose curve.

Columns and labels:
[1] = Nuclear factor erythroid 2-related factor 2/antioxidant responsive element (Nrf2/ARE) small molecule agonists: qHTS cell viability counter screen in human keratinocytes (AID 1919968; active means well fitted curve in the direction sought with a large enough effect in the repeat runs; an effect the other way counts as inactive or inconclusive; further: nearly all actives have a fitted effect of over 55% in size)
How it was run: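 Stably transfected HaCaT (KeratinoSens), 1,500/well. Test agents in DMSO were applied for 23 h, 37 C/5% CO2. CellTiter-Fluor was incubated 1 h before the fluorescence read.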

[2] = Nuclear factor erythroid 2-related factor 2/antioxidant responsive element (Nrf2/ARE) small molecule agonists: luciferase reporter gene qHTS assay in human keratinocytes (AID 1919969); further: nearly all actives have a fitted effect of over 35% in size; further: potency means the concentration at half of the fitted maximal effect
[3] = target: Gonadotropin-releasing hormone receptor (Homo sapiens) (UniProt P30968); assay: Human gonadotropin-releasing hormone receptor (GnRHR) small molecule agonists, calcium flux assay in GnRHR-HEK293 cells (AID 1920063); further: nearly all actives have a fitted effect of over 35% in size
Chain of Gonadotropin-releasing hormone receptor (Homo sapiens) (P30968 whole entry, looked up): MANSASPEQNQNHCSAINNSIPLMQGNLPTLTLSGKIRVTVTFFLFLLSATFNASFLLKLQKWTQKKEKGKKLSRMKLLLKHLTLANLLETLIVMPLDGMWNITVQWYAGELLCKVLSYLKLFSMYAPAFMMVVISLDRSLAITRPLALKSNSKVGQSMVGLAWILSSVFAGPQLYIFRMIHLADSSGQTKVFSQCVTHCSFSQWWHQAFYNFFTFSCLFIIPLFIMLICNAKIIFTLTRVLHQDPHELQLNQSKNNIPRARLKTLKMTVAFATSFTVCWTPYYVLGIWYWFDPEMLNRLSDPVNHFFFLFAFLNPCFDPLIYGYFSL
How it was run: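 Stable human GnRHR HEK293 line. 18 h plating, then calcium dye for 1 h at 37 C. Agonist-mode compound addition from DMSO stocks; fluorescence monitored 3 min.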

[4] = target: KiSS-1 receptor (Homo sapiens) (UniProt Q969F8); assay: Human kisspeptin (KISS1R) small molecule agonists, calcium flux assay in KISS1R-HEK293 cells (AID 1920064; active means well fitted curve in the direction sought with a large enough effect in the repeat runs; an effect the other way counts as inactive or inconclusive)
Chain of KiSS-1 receptor (Homo sapiens) (Q969F8 whole entry, looked up): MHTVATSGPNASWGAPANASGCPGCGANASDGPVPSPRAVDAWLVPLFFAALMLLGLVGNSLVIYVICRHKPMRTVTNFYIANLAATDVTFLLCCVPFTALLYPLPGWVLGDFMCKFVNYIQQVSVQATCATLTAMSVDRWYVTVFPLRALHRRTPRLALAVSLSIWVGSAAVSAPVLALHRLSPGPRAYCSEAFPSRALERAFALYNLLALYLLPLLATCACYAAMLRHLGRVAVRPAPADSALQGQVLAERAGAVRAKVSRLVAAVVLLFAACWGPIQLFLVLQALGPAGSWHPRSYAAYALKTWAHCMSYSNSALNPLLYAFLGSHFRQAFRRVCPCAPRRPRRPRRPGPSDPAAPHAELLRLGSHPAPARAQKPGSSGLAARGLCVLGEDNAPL
How it was run: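 After overnight (18 h) culture at 37 C/5% CO2, human KISS1R-HEK293 cells received calcium dye for 1 h, then test compound; emission at 540 nm (excitation 480 nm) was tracked for 3 min.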

[5] = G protein-coupled receptor (GPCR) small molecule agonists, calcium flux assay: HEK293 wild type cell line counter screen (AID 1920065)
How it was run: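 Following 18 h incubation at 37 C/5% CO2, plates got calcium dye for 1 h; compounds, ATP or DMSO were then pinned in and fluorescence followed kinetically (480/540 nm).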

[6] = p53 small molecule agonists, cell-based qHTS assay with human liver microsomes (AID 1963577);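 further: p53 response element beta-lactamase reporter cells with liver microsomes plus NADPH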
How it was run: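 p53RE-bla cells; 5 h settle, 37 C/5% CO2; cpd + HLM 0.5 mg/mL + NADPH 0.5 mg/mL (final); 16 h 37 C; LiveBLAzer 2 h RT dark; fluorescence readout.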

[7] = p53 small molecule agonists, cell-based qHTS assay with rat liver microsomes (AID 1963578)
How it was run: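 Rat liver microsome activation: microsomes 0.5 mg/mL, NADPH 0.5 mg/mL final; p53RE-bla cells, 16 h 37 C; LiveBLAzer readout, 2 h RT dark.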

[8] = p53 small molecule agonists, cell-based qHTS assay with human liver microsomes: qHTS cell viability counter screen (AID 1963579); further: nearly all actives have a fitted effect of over 45% in size
How it was run: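 Luminescent CellTiter-Glo read-out, 30 min at room temperature, gauged cytotoxicity in p53RE-bla cells exposed 16 h at 37 C to DMSO-dissolved compounds with metabolic activation by human liver microsomes and NADPH, each 0.5 mg/mL final.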

[9] = p53 small molecule agonists, cell-based qHTS assay with rat liver microsomes: qHTS cell viability counter screen (AID 1963580); further: nearly all actives have a fitted effect of over 45% in size
How it was run: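 After the beta-lactamase ratio was read, CellTiter-Glo was added to the same wells and luminescence measured at 30 min; cells had been treated 16 h at 37 C with compounds, rat liver microsomes and NADPH (0.5 mg/mL final each).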

[10] = p53 small molecule agonists, cell-based qHTS assay: qHTS cell viability counter screen (AID 1963581); further: nearly all actives have a fitted effect of over 45% in size
How it was run: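 qHTS counter screen: 16 h compound exposure at 37 C of p53RE-bla HCT-116 cells (4,000 per well, seeded 5 h prior), cell viability by ATP luminescence.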

[11] = p53 small molecule agonists, cell-based qHTS assay (AID 1963582; active means well fitted activation curve with a large enough effect in the signal ratio in the repeat runs, not every such curve was filed as active; the % refers to the signal ratio; further: potency means the concentration at half of the fitted maximal effect)
How it was run: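 Measured: fluorescence from cleaved LiveBLAzer substrate. System: p53RE-bla cells, 16 h compound treatment at 37 C, 2 h substrate step at room temperature.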

[12] = target: 5-hydroxytryptamine receptor 2A (Homo sapiens) (UniProt P28223); assay: 5-hydroxytryptamine receptor 2A (HTR2A) small molecule antagonists, cell-based qHTS assay (AID 1963586); further: nearly all actives have a fitted effect of over 45% in size; further: potency means the concentration at half of the fitted maximal effect
Chain of 5-hydroxytryptamine receptor 2A (Homo sapiens) (P28223 whole entry, looked up): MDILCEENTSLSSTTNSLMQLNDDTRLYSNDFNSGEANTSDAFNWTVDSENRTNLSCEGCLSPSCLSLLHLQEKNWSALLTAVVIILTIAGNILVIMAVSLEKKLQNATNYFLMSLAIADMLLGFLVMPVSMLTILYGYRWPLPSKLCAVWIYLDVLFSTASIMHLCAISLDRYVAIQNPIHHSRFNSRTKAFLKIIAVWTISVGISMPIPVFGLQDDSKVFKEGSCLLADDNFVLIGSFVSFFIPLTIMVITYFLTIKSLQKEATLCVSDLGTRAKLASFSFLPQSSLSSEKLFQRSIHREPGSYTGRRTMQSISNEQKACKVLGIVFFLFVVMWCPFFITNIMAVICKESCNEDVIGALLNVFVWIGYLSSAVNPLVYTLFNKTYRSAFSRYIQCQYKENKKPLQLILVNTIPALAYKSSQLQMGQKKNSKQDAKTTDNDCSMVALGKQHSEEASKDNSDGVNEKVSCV
How it was run: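 CHO cells stably expressing human HTR2A were plated for 18 h at 37 C, then loaded with calcium dye for 1 h. Compounds were preincubated 5 min at room temperature before DOI (4 nM solution) was added. Kinetic fluorescence was read for 3 min.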

[13] = target: 5-hydroxytryptamine receptor 2A (Homo sapiens) (UniProt P28223); assay: 5-hydroxytryptamine receptor 2A (HTR2A) small molecule agonists, cell-based qHTS assay (AID 1963587); further: nearly all actives have a fitted effect of over 30% in size; further: potency means the concentration at half of the fitted maximal effect
How it was run: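 CHO cells stably expressing human HTR2A, plated 18 h, loaded with calcium dye 1 h at 37 C. Agonist mode: compounds added and intracellular calcium fluorescence recorded kinetically for 2 min at 1 sec intervals.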

[14] = target: Muscarinic acetylcholine receptor M1 (Homo sapiens) (UniProt P11229); assay: Cholinergic receptor muscarinic 1 (CHRM1) small molecule agonists, cell-based qHTS assay (AID 1963589); further: nearly all actives have a fitted effect of over 35% in size
Chain of Muscarinic acetylcholine receptor M1 (Homo sapiens) (P11229 whole entry, looked up): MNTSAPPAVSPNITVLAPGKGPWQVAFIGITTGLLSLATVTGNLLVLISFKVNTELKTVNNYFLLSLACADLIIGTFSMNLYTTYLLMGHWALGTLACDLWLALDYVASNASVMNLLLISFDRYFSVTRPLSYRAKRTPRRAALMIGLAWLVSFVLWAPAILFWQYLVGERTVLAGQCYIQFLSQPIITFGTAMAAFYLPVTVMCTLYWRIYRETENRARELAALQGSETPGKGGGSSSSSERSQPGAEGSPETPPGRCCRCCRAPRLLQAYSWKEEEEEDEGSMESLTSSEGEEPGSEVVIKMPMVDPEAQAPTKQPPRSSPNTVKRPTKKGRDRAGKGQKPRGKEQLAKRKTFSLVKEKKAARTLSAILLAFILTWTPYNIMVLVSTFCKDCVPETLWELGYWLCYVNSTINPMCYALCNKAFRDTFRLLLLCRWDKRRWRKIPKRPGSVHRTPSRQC
How it was run: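 Kinetic fluorescence (1 s intervals) of calcium-sensitive dye in human M1 CHO cells after compound addition; cells pre-incubated 18 h at 37 C/5% CO2 and dye-loaded 1 h.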

[15] = cAMP Responsive Elements (CRE) small molecule agonists, cell-based qHTS assay (AID 1963590)
How it was run: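 Test agents in DMSO were incubated 3 h at 37 C/5% CO2 with CRE-bla HEK 293T cells seeded 18 h earlier; LiveBLAzer B/G FRET substrate was added and read after 2 h at room temperature.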

[16] = cAMP Responsive Elements (CRE) small molecule antagonists, cell-based qHTS assay (AID 1963591; active means well fitted inhibition curve with a large enough effect in the signal ratio in the repeat runs, not every such curve was filed as active; the % refers to the signal ratio)
How it was run: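 Reporter line CRE-bla HEK 293T in dialyzed-FBS DMEM; cells preincubated 18 h, treated 3 h with compound plus NKH477 (0.25 uM final); LiveBLAzer FRET, 2 h RT.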

[17] = target: Beta-2 adrenergic receptor (Homo sapiens) (UniProt P07550); assay: Adrenergic beta2 receptor (ADRB2) small molecule antagonists, cell-based qHTS assay (AID 1963592); further: series mostly up to about 92 µM; nearly all actives have a fitted effect of over 50% in size
Chain of Beta-2 adrenergic receptor (Homo sapiens) (P07550 whole entry, looked up): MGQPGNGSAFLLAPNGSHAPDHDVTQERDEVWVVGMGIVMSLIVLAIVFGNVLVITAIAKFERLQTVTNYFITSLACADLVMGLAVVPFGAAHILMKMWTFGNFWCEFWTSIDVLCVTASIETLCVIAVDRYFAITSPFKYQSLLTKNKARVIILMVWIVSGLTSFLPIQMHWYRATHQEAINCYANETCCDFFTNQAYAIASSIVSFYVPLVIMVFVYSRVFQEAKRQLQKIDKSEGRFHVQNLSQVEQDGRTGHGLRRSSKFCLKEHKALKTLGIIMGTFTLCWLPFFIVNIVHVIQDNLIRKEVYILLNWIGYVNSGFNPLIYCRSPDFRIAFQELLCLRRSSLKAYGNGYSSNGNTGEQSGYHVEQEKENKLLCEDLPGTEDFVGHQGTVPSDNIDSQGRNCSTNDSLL
How it was run: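 Assay format: CHO-ADRB2 cells, 18-20hr seeding at 37C/5% CO2, then compound plus 1nM isoproterenol agonist mix for 0.5hr RT. Homogeneous time-resolved fluorescence cAMP detection after 1hr, expressed as 665/615 nm ratio.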

[18] = target: D(2) dopamine receptor (Homo sapiens) (UniProt P14416); assay: Dopamine D2 receptor (DRD2) small molecule agonists, cell-based qHTS assay (AID 1963594); further: nearly all actives have a fitted effect of over 35% in size; further: potency means the concentration at half of the fitted maximal effect
Chain of D(2) dopamine receptor (Homo sapiens) (P14416 whole entry, looked up): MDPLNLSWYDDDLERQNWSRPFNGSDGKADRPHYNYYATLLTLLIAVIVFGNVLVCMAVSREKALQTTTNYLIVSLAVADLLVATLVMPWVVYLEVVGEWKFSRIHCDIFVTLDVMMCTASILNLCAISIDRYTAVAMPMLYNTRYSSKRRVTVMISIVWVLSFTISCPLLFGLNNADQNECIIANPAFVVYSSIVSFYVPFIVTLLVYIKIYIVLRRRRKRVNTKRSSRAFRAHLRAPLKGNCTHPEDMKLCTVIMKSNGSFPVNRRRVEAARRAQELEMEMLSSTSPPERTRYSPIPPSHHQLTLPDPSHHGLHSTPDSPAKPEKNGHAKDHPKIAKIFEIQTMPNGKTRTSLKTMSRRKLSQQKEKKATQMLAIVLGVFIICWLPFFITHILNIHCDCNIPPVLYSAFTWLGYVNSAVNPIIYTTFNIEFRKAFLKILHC
How it was run: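 HEK293 cells stably expressing human DRD2, pre-treated with PDE inhibitor Ro20-1724 (0.1 mM final) and compound 10 min at room temperature, then stimulated with NKH477 (200nM […]) for 30 min. cAMP read by HTRF (665/620 nm).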

[19] = target: D(2) dopamine receptor (Homo sapiens) (UniProt P14416); assay: Dopamine D2 receptor (DRD2) small molecule antagonists, cell-based qHTS assay (AID 1963595; active means well fitted inhibition curve with a large enough effect in the signal ratio in the repeat runs, with a control signal flat; the % refers to the signal ratio)
How it was run: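 Antagonist mode in DRD2-HEK293 cells: after compound addition with 0.1 mM Ro20-1724, cells received quinpirole (12 nM) and NKH477 (200 nM) for 30 min at room temperature; HTRF cAMP read after 1 h detection.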

Measured: Potency

O=C1CCCc2c(O)cccc21
inactive: all assays above

C=COCC1CCC(CO)CC1 (stereo unspecified)
not listed: [15] | [16]
inactive: all other assays above

CNC(=O)c1ccccc1Sc1ccc2c(/C=C/c3ccccn3)n[nH]c2c1
active: [2] 84.1 nM | [11] 1410 nM
not listed: [15] | [16]
inactive: all other assays above

CC(C)Cc1ccc(C(C)C(=O)OCc2ccccn2)cc1 (stereo unspecified)
active: [12] 2050 nM
not listed: [16] | [18]
inactive: all other assays above

CCCN(CCC)CCc1cccc2c1CC(=O)N2
active: [13] 16900 nM | [18] 61.9 nM
not listed: [16]
inactive: all other assays above

Cc1cccc(C)c1NC(=O)c1cc(S(N)(=O)=O)c(Cl)cc1O
inactive: all assays above

c1ccc(-c2nn[nH]n2)cc1
inactive: all assays above
